High-throughput results: PubChem, several laboratories
Compounds with a hit are over-represented: about 4.7% of the library has one in this group of screens.
tim10-1 inh: growth inhibitors of tim10-1 mutant yeast | S. cerevisiae tim10-1 ts strain growth, BacTiter-Glo, 24 h | inhibition, % at 20 µM | 2.2% of 330,000 active | AID 463190;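 active = inhibition of at least 40%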;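 note: mutant grown at 25 °C; 0% = DMSO wells with yeast and 100% = wells holding no yeast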
EBI2 antag: EBI2 (human) antagonism | P32249 | EBI2 beta-arrestin recruitment, luminescence, 7a,25-OHC stimulated | inhibition, % at 5 µM | 0.81% of 360,000 active; in the data active = inhibition above about 38%;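 note: enzyme fragment complementation signal reports receptor beta-arrestin coupling in cells; 0% = agonist plus DMSO wells and 100% = wells without agonist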
Target sequence (P32249 whole entry, looked up, the tested form may be a part): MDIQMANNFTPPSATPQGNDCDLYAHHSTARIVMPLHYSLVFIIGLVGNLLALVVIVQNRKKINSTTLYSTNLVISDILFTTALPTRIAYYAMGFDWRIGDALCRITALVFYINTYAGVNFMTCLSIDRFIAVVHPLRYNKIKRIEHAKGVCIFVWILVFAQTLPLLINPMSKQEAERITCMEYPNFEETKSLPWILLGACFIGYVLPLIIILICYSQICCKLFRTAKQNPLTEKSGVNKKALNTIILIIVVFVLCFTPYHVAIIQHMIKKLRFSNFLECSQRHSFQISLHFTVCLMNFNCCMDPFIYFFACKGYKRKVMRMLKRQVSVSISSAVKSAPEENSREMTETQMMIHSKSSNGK
SKKanGAS inh: SKKanGAS growth inhibition; S. pyogenes SKKanGAS, kanamycin growth, BacTiter-Glo, 6 h; inhibition, % at 7.5 µM; 1.3% of 300,000 active; AID 1662;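 active = mean replicate score, as percent of positive control median, at least 50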;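 note: strain carries kanamycin resistance gene driven by streptokinase promoter and grows in 40 µg/ml kanamycin; loss of luminescence reflects streptokinase promoter inhibition or plain growth inhibition; 0% = median of DMSO wells and 100% = positive control at its reference dose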
tim23-1 inh: tim23-1 yeast growth inhibition. S. cerevisiae tim23-1 growth, BacTiter-Glo luminescence, 24 h. inhibition, % at 20 µM. 1.3% of 330,000 active. AID 463212;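 active = growth inhibition of the mutant yeast at or above 50%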;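 note: temperature-sensitive mutant grown at 25 °C; plate controls were DMSO-treated mutant yeast for no effect and medium wells lacking yeast for full effect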
TIM10 inh: growth inhibitors of TIM10 yeast strain; S. cerevisiae TIM10 strain growth, BacTiter-Glo luminescence, 24 h; inhibition, % at 10 µM; 1.4% of 330,000 active;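 active = inhibition of 40% or more at the single tested concentration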;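 note: wild-type TIM10 isogenic control strain grown at permissive 25 °C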
PfHsp90 yeast 2: growth inhibition of yeast expressing Plasmodium Hsp90; 0.32% of 310,000 active; S. cerevisiae expressing PfHsp90, BacTiter-Glo ATP, 48 h; yeast lacking PDR1 and PDR3 efflux regulators; inhibition, % at 9.4 µM; AID 504621;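 active = every replicate shows inhibition above about 80%, whatever the replicate mean, limit read from the data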;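 note: 0% = DMSO neutral controls and 100% = 20 µM radicicol positive controls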
tim10-1 conf: confirmation of tim10-1 mutant yeast growth inhibitors; shares compounds with tim10-1 inh; S. cerevisiae tim10-1 ts strain growth, BacTiter-Glo, 24 h; inhibition, % at 20 µM; 56% of 7,400 active; AID 463213;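 active = inhibition of yeast growth at or above a set limit in either of two repeat tests at 20 µM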;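 note: tim10-1 mutant grown at permissive 25 °C to find synthetic lethal compounds; 0% = DMSO yeast wells and 100% = medium wells without yeast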
* = called active by the depositor.

Screening Cc1ccc(Sc2oc(/C=N/n3cnnc3)cc2Br)cc1 returned tim10-1 inh 45.8*, EBI2 antag 1.2, SKKanGAS inh 1.0, tim23-1 inh 34.9, TIM10 inh 19.7, PfHsp90 yeast 2 -10.8 and tim10-1 conf 16.8.
`Cc1ccc(-n2nnnc2-c2cnn(-c3ccc(F)cc3)c2C(F)(F)F)cc1` gave tim10-1 inh 41.4*, EBI2 antag 10.3, SKKanGAS inh -5.6, tim23-1 inh 28.0, TIM10 inh 5.5, PfHsp90 yeast 2 33.4 and tim10-1 conf 2.9.
Screening Cc1cc(C)n(-c2ccc(C(=O)OCn3nnc4ccccc4c3=O)cc2)n1 returned tim10-1 inh 49.2*, EBI2 antag 2.7, SKKanGAS inh 3.8, tim23-1 inh 40.9, TIM10 inh 27.3, PfHsp90 yeast 2 -5.0 and tim10-1 conf 41.8*.
C/C(=N\OCc1ccc(C#N)cc1)c1ccc(S(=O)(=O)N(C)C)cc1 was read as tim10-1 inh 42.3*, EBI2 antag -7.7, SKKanGAS inh -5.1, tim23-1 inh 33.2, TIM10 inh 10.3, PfHsp90 yeast 2 -4.3 and tim10-1 conf 41.2*.
O=C1CN(CC(=O)NC2CCCc3ccccc32)CCN1 (centres undefined) was read as tim10-1 inh -6.9, EBI2 antag -11.2, SKKanGAS inh -0.4, tim23-1 inh -0.7, TIM10 inh 8.0 and PfHsp90 yeast 2 2.0.
O=C1C(NS(=O)(=O)c2ccc(Br)cc2)=C(N2CCCCC2)C(=O)c2ccccc21 was read as tim10-1 inh 49.8*, EBI2 antag -3.4, SKKanGAS inh 15.5, tim23-1 inh 44.4, TIM10 inh 15.1, PfHsp90 yeast 2 3.3 and tim10-1 conf 14.1.
Screening CCOC(=O)C1(Cc2ccc(OC)cc2)CCN(C(=O)c2cc(C)on2)CC1 returned tim10-1 inh 10.7, EBI2 antag 5.1, SKKanGAS inh 10.7, tim23-1 inh 13.7, TIM10 inh 5.1 and PfHsp90 yeast 2 10.6.
Screening Cc1cc(C(=O)C(C)OC(=O)c2ccc(NC(=O)CC#N)cc2)c(C)n1-c1ccccc1 (centres undefined) returned tim10-1 inh 42.3*, EBI2 antag -1.8, SKKanGAS inh 16.8, tim23-1 inh 33.8, TIM10 inh 26.2, PfHsp90 yeast 2 -21.7 and tim10-1 conf 19.1.
`Clc1cccc(Oc2ncc(CN3CCOCC3)s2)c1` gave tim10-1 inh -13.3, EBI2 antag -1.8, SKKanGAS inh -2.7, tim23-1 inh 13.1, TIM10 inh -6.3 and PfHsp90 yeast 2 7.3.
`COP(=O)(OC)c1ccc(NCc2cc(O)ccc2O)cc1` gave EBI2 antag -2.3 and PfHsp90 yeast 2 -7.2.
For COc1ccc(NC(=O)C(c2ccc(C#N)cc2)n2c(=O)c(-c3cc4ccccc4[nH]3)nc3ccccc32)cc1 (centres undefined) the results were EBI2 antag 31.2.
N/C(=N\OC(=O)c1ccc(Br)cc1)c1ccncc1 was read as tim10-1 inh 53.1*, EBI2 antag -11.4, SKKanGAS inh -21.1, tim23-1 inh 29.3, TIM10 inh 37.2, PfHsp90 yeast 2 -0.4 and tim10-1 conf 43.3*.
Screening O=C(O)c1ccc(C=C(c2nc3ccccc3s2)c2nc3ccccc3s2)cc1 returned tim10-1 inh 59.2*, EBI2 antag 1.2, SKKanGAS inh 35.5, tim23-1 inh 34.2, TIM10 inh 23.3, PfHsp90 yeast 2 -12.3 and tim10-1 conf 45.1*.
Screening CCS(=O)(=O)N1CCC(C(=O)N2CCN(Cc3ccccc3)CC2)CC1 returned tim10-1 inh 12.0, EBI2 antag 2.4, SKKanGAS inh 16.0, tim23-1 inh 5.1, TIM10 inh -37.1 and PfHsp90 yeast 2 -11.8.
For CCN(Cc1ccccc1)c1ccc(/C=N/N=C(N)N)cc1 the results were tim10-1 inh -52.8, EBI2 antag -14.4, SKKanGAS inh 0.5, tim23-1 inh 43.6, TIM10 inh -46.7 and PfHsp90 yeast 2 7.4.
